Data taken from PubChem BioAssay (NCI).
About 83,000 compounds went through this panel and 20% of them were active in at least one assay; those are over-represented in the sample as a whole.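 Compound tested at a single concentration for 48 hours in 96-well plates; a percent growth value below 10 was scored as active.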 A number with no mark means an inactive call. Activity calls are given as the source filed them.

system: OVCAR-8 ovarian; assay: NCI-60 one-dose screen, 48 h (100 = growth as untreated, 0 = no growth, -100 = all killed); settings: 10 µM unless noted

SMILES | growth
Cc1nn(-c2ccccc2)c2ncnc(N/N=C/c3cccc(O)c3)c12 | 59.2%
C=C1CC[C@@H]2[C@]3(C)COC(c4ccccc4)O[C@@H]3CC[C@@]2(C)[C@@H]1C/C=C1/C(=O)OC[C@H]1O (stereo partly specified) | 56.6%
CN(C)CCNC(=O)c1ccc(-c2nc3ccc4[nH]ncc4c3c3c2CCC3)cc1 | 9.58% (active)
Fc1ccc(-c2cc3nc(C(Cl)Cl)nc(-c4ccc(F)cc4)n3n2)cc1 | 11.8%
C=C(C=O)[C@@H]1CC[C@]2(C)[C@H](C(=O)C=C3[C@H]4C[C@](C)(C(=O)OC)CC[C@]4(C)CC[C@]32C)[C@@]1(C)CCC#N | 13.5%
CCc1ccc(SC2c3ccc(N(CC)CC)cc3Oc3nc(N)c(C#N)c(N)c32)cc1 (stereo unspecified) | 5.08% (active)
CCOC(=O)C1=NNC(c2ccc(Cl)cc2)C1C(=O)N1C(=S)NC(=O)C1CC(C)C (stereo unspecified) | 100%
C#CCn1cccc1CNc1ccc(OC)cc1 | -28% (active)
NC(N)=Nc1ccc(Oc2cccc(NC(N)=Nc3ccc(Br)cc3)c2)cn1 | 68.1%
CC1(C)CC[C@]2(CN)CC[C@]3(C)C(=CC[C@@H]4[C@@]5(C)CCCNC(C)(C)[C@@H]5CC[C@]43C)[C@H]2C1 | 101%
O=C1C(c2ccccc2)=C(N2CCc3ccccc32)OC1(Cl)Cl | 74.3%
CC(=O)c1nnn(-c2c(C(=O)n3nc(C)cc3C)sc(=S)n2-c2ccccc2)c1C | 103%
COC(=O)C1(C)CCC[C@]2(C)[C@H]3C[C@H]4C(C(C)C)=C[C@]3(CC[C@@H]12)[C@H]1[C@@H]4[C@@H](OC(=O)c2ccco2)CC[C@@H]1OC(=O)c1ccco1 (stereo partly specified) | 100%
CC(=O)N1C(=S)NC(=O)C1CC(C)C (stereo unspecified) | 103%
C#Cc1ccc(C(=O)NCc2ccc(/C=C/C(=O)c3nccn3C)cc2)cc1 | 26.9%
Cn1ccnc1C(=O)/C=C/c1ccc(NC(=O)c2ccc(F)cc2)cc1 | 65%
O=C(O)c1ccc(-n2cc(CNc3cccc(Cl)c3)c(-c3ccc(F)cc3)n2)cc1 | 96.3%
CCC1=Cc2cc(OC)ccc2OC12C=Cc1cc(OC)ccc1O2 (stereo unspecified) | 41.3%
CCO/C=N/C1=C(C#N)C(c2ccc(OC)cc2)c2sc3c(C)cccc3c2O1 (stereo unspecified) | 29.3%

SMILES | growth
COc1cccc(O)c1/C=C(/C)c1ccc2c(OC)cccc2[o+]1 | 103%
C#CCNC1CCC(c2csc(C#C)n2)=C1C (stereo unspecified) | 40.5%
CCO/C=N/C1=C(C#N)C(c2ccc(OC)cc2)c2sc3c(CC)cccc3c2O1 (stereo unspecified) | 42.9%
C=CCn1c(SCC(=O)Nc2ccc(C(=O)/C=C/c3ccc(Cl)cc3)cc2)nnc1-c1c[nH]c2ccccc12 | 76.1%
N#Cc1cccc(CN2CCC3=C(C2)C(=O)N(Cc2ccc(Cl)cc2)C2=NCCCN23)c1 | 21.5%
CCN(CC)c1cn(-c2ccc(S(N)(=O)=O)cc2)nn1 | 102%
CCCCCc1ccc(S(=O)(=O)Nc2cccc(-c3csc(NC(=O)CCCCCN4CCN(C)CC4)n3)c2)cc1 | 81.9%
CCCCCc1ccc(S(=O)(=O)Nc2cc(-c3csc(NC(=O)CN4CCN(C)CC4)n3)ccc2OC)cc1 | 50.8%
COc1ccccc1NCc1cccn1Cc1ccc(F)cc1 | 103%
CC(=O)c1cc(C(=O)c2ccc(Br)cc2)n2cc(C)cc(C)c12 | 98.9%
O=C1Nc2ccccc2/C1=C/c1ccc(COCC2CO2)n1-c1ccc(O)cc1 (stereo unspecified) | 101%
C/C(=N\O)[C@H]1C[C@]23CC[C@]4(C)[C@H](CC[C@@H]5[C@@]6(C)CC/C(=N/O)C(C)(C)[C@@H]6CC[C@]54C)[C@H]2[C@H](C)C1(C)OC3 | 106%
NC(N)=Nc1ccc(Oc2cccc(Oc3ccc(Cl)c(C(F)(F)F)c3)c2)cn1 | -50.8% (active)
COc1ccc([C@@H]2c3[nH]c4ccccc4c3C[C@H]3C(=O)N(C4CCN(CC5CCCCC5)CC4)CC(=O)N23)c(OC)c1 | 82.2%
COc1ccc(C2CC(c3ccc(Nc4nc(NCCO)nc(N5CCOCC5)n4)cc3)=Nc3c(N)nc(N)nc3N2)cc1 (stereo unspecified) | 99.8%
Cc1ccc2c(c1)Oc1nc(N)c(C#N)c(N)c1C2Sc1ccc(F)cc1 (stereo unspecified) | -99.4% (active)
O=C(CCn1c[n+](CC(=O)c2ccc(-c3ccccc3)cc2)c2ccccc21)Nc1cccc2cccnc12 | 52.5%
O=S(=O)(NCCNc1nccc(-n2cnc3ccccc32)n1)c1ccc(Cl)cc1 | 102%
O=C1CCCc2nc(Nc3ccc(S(=O)(=O)Nc4ccc([N+](=O)[O-])cc4)cc3)ncc21 | 106%

system: OVCAR-5 ovarian; assay: as above; settings: 10 µM unless noted

SMILES | growth
Cc1nn(-c2ccccc2)c2ncnc(N/N=C/c3cccc(O)c3)c12 | 77.1%
C=C1CC[C@@H]2[C@]3(C)COC(c4ccccc4)O[C@@H]3CC[C@@]2(C)[C@@H]1C/C=C1/C(=O)OC[C@H]1O (stereo partly specified) | 105%
CN(C)CCNC(=O)c1ccc(-c2nc3ccc4[nH]ncc4c3c3c2CCC3)cc1 | 21.4%
Fc1ccc(-c2cc3nc(C(Cl)Cl)nc(-c4ccc(F)cc4)n3n2)cc1 | -14.3% (active)
C=C(C=O)[C@@H]1CC[C@]2(C)[C@H](C(=O)C=C3[C@H]4C[C@](C)(C(=O)OC)CC[C@]4(C)CC[C@]32C)[C@@]1(C)CCC#N | -25.7% (active)
CCc1ccc(SC2c3ccc(N(CC)CC)cc3Oc3nc(N)c(C#N)c(N)c32)cc1 (stereo unspecified) | -84.2% (active)
CCOC(=O)C1=NNC(c2ccc(Cl)cc2)C1C(=O)N1C(=S)NC(=O)C1CC(C)C (stereo unspecified) | 101%
C#CCn1cccc1CNc1ccc(OC)cc1 | -89.5% (active)
NC(N)=Nc1ccc(Oc2cccc(NC(N)=Nc3ccc(Br)cc3)c2)cn1 | 66.7%
CC1(C)CC[C@]2(CN)CC[C@]3(C)C(=CC[C@@H]4[C@@]5(C)CCCNC(C)(C)[C@@H]5CC[C@]43C)[C@H]2C1 | 105%
O=C1C(c2ccccc2)=C(N2CCc3ccccc32)OC1(Cl)Cl | 82%
CC(=O)c1nnn(-c2c(C(=O)n3nc(C)cc3C)sc(=S)n2-c2ccccc2)c1C | 120%
COC(=O)C1(C)CCC[C@]2(C)[C@H]3C[C@H]4C(C(C)C)=C[C@]3(CC[C@@H]12)[C@H]1[C@@H]4[C@@H](OC(=O)c2ccco2)CC[C@@H]1OC(=O)c1ccco1 (stereo partly specified) | 107%
CC(=O)N1C(=S)NC(=O)C1CC(C)C (stereo unspecified) | 100%
C#Cc1ccc(C(=O)NCc2ccc(/C=C/C(=O)c3nccn3C)cc2)cc1 | 26.8%
Cn1ccnc1C(=O)/C=C/c1ccc(NC(=O)c2ccc(F)cc2)cc1 | 41.2%
O=C(O)c1ccc(-n2cc(CNc3cccc(Cl)c3)c(-c3ccc(F)cc3)n2)cc1 | 112%
CCC1=Cc2cc(OC)ccc2OC12C=Cc1cc(OC)ccc1O2 (stereo unspecified) | 29.3%
CCO/C=N/C1=C(C#N)C(c2ccc(OC)cc2)c2sc3c(C)cccc3c2O1 (stereo unspecified) | 34.4%

SMILES | growth
COc1cccc(O)c1/C=C(/C)c1ccc2c(OC)cccc2[o+]1 | 106%
C#CCNC1CCC(c2csc(C#C)n2)=C1C (stereo unspecified) | 76%
CCO/C=N/C1=C(C#N)C(c2ccc(OC)cc2)c2sc3c(CC)cccc3c2O1 (stereo unspecified) | 43.5%
C=CCn1c(SCC(=O)Nc2ccc(C(=O)/C=C/c3ccc(Cl)cc3)cc2)nnc1-c1c[nH]c2ccccc12 | 97.3%
N#Cc1cccc(CN2CCC3=C(C2)C(=O)N(Cc2ccc(Cl)cc2)C2=NCCCN23)c1 | 38.7%
CCN(CC)c1cn(-c2ccc(S(N)(=O)=O)cc2)nn1 | 105%
CCCCCc1ccc(S(=O)(=O)Nc2cccc(-c3csc(NC(=O)CCCCCN4CCN(C)CC4)n3)c2)cc1 | 88.8%
CCCCCc1ccc(S(=O)(=O)Nc2cc(-c3csc(NC(=O)CN4CCN(C)CC4)n3)ccc2OC)cc1 | 62.4%
COc1ccccc1NCc1cccn1Cc1ccc(F)cc1 | 95.7%
CC(=O)c1cc(C(=O)c2ccc(Br)cc2)n2cc(C)cc(C)c12 | 89.8%
O=C1Nc2ccccc2/C1=C/c1ccc(COCC2CO2)n1-c1ccc(O)cc1 (stereo unspecified) | 107%
C/C(=N\O)[C@H]1C[C@]23CC[C@]4(C)[C@H](CC[C@@H]5[C@@]6(C)CC/C(=N/O)C(C)(C)[C@@H]6CC[C@]54C)[C@H]2[C@H](C)C1(C)OC3 | 105%
NC(N)=Nc1ccc(Oc2cccc(Oc3ccc(Cl)c(C(F)(F)F)c3)c2)cn1 | -74.5% (active)
COc1ccc([C@@H]2c3[nH]c4ccccc4c3C[C@H]3C(=O)N(C4CCN(CC5CCCCC5)CC4)CC(=O)N23)c(OC)c1 | 94.1%
COc1ccc(C2CC(c3ccc(Nc4nc(NCCO)nc(N5CCOCC5)n4)cc3)=Nc3c(N)nc(N)nc3N2)cc1 (stereo unspecified) | 109%
Cc1ccc2c(c1)Oc1nc(N)c(C#N)c(N)c1C2Sc1ccc(F)cc1 (stereo unspecified) | -93.5% (active)
O=C(CCn1c[n+](CC(=O)c2ccc(-c3ccccc3)cc2)c2ccccc21)Nc1cccc2cccnc12 | 81.9%
O=S(=O)(NCCNc1nccc(-n2cnc3ccccc32)n1)c1ccc(Cl)cc1 | 91.7%
O=C1CCCc2nc(Nc3ccc(S(=O)(=O)Nc4ccc([N+](=O)[O-])cc4)cc3)ncc21 | 111%
